Activity calls are given as the source filed them.
Legend:
[1] = binders of probe aFSTL3 on microarray, primary screen, stem cell growth factor project, biochemical, small-molecule microarray, fluorescence 635/667 (AID 1064); details: higher = more signal;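 further: measures binding of the biotinylated anti-FSTL3 antibody to printed compounds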
[2] = binders from COS7 lysate, DM2A8 probe, primary screen, torsin A project, cell lysate, small-molecule microarray, fluorescence 635/667 (AID 1065); details: higher = more signal, COS7 lysate expressing mutant human TOR1A
[3] = binders of probe aFGF2 on microarray, primary screen, stem cell growth factor project, biochemical, small-molecule microarray, fluorescence 635/667 (AID 1067); details: higher = more signal;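 further: measures binding of biotinylated aFGF2 protein to printed compounds on slides; z-score merges feature fluorescence and signal-to-noise across triplicate slides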
[4] = binders of probe aFGF10 on microarray, primary screen, stem cell growth factor project, biochemical, small-molecule microarray, fluorescence 635/667 (AID 1071); details: higher = more signal;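 further: score merges 667 nm spot intensity and signal to noise from triplicate slides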
[5] = target: Neurogenic locus notch homolog protein 2 (Homo sapiens) (UniProt Q04721); assay: Notch2 binders on small-molecule microarrays, primary screen, biochemical, small-molecule microarray, 635 nm fluorescence, stem cell growth factors (AID 1073); details: Notch2 binding, higher = more signal
[6] = target: Pro-neuregulin-1, membrane-bound isoform (Homo sapiens) (UniProt Q02297); assay: NRG1 binders on small-molecule microarrays, primary screen, psychiatric disease protein project, biochemical, small-molecule microarray, fluorescence 635/667 (AID 1075); details: NRG1 binding, 635 nm fluorescence, higher = more signal;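 further: score combines 667 nm spot fluorescence with signal to noise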
[7] = system: Neuregulin-1 EGF-like domain; assay: binders of neuregulin-1 EGF-like domain, primary screen, biochemical, small-molecule microarray, 635 nm fluorescence (AID 1081); details: small-molecule microarray binding, higher = more signal;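 further: binding of the protein to compounds printed on small-molecule microarray slides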
[8] = FRG1 promoter luciferase signal modulators, primary screen, FRG1 inhibition for FSHD, cell-based, C2C12 myotubes, firefly/Renilla luciferase, luminescence (AID 1084); details: higher = more signal, called active from +8 up or from −8 down
[9] = binders of probe aFST on microarray, primary screen, stem cell growth factor project, biochemical, small-molecule microarray, fluorescence 635/667 (AID 1086); details: higher = more signal;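 further: score merges 667 nm fluorescence with signal-to-noise of each printed compound spot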
[10] = binders of probe aHhip on microarray, primary screen, stem cell growth factor project, biochemical, small-molecule microarray, fluorescence 635/667 (AID 1087); details: higher = more signal;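 further: score merges spot fluorescence at 667nm with spot signal to noise ratio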
[11] = system: PRMT1 (protein arginine N-methyltransferase 1); assay: PRMT1 binders on small-molecule microarrays, primary screen, biochemical, small-molecule microarray, 635 nm fluorescence (AID 1088); details: small-molecule microarray binding, higher = more signal;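 further: binding of Prmt1 protein to compounds spotted on small-molecule microarray slides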
[12] = yeast growth modulation, basal conditions, primary screen, YJM789 clinical isolate, OD600, 24 h (AID 1089);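 further: growth of clinical yeast isolate S. cerevisiae YJM 789 seeded 1000 cells per well; test concentration not given here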; details: S. cerevisiae YJM789 growth, higher = more signal, called active from +8 up or from −8 down
[13] = fission yeast growth modulation, primary screen, strain 972, OD600, 24 h, no modulator (AID 1090);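 further: basal condition with compound alone and no growth modifier present; test concentration not given here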; details: S. pombe 972 growth, higher = more signal, called active from +8 up or from −8 down
[14] = S. cerevisiae growth modulation with rapamycin, primary screen, strain BY4716, OD600, 96 h (AID 1091); details: higher = more signal, called active from +8 up or from −8 down; further: test concentration not given here
[15] = target: Torsin-1A-interacting protein 2 (Homo sapiens) (UniProt Q8NFQ8); assay: LULL1 binders on small-molecule microarray, primary screen, cell lysate, human LULL1 lysate, 635/667 nm fluorescence (AID 1092); details: hLULL1 lysate binding, 635 nm fluorescence, higher = more signal;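 further: probe is lysate of COS7 cells overexpressing human LULL1; score merges per-feature 667 nm fluorescence with signal-to-noise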
[16] = E. coli growth modulation, two-sided OD650, primary screen, E. coli filamentation project, strain DRC41, 24 h (AID 1093); details: OD650, 24 h, higher = more signal, called active from +8 up or from −8 down;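 further: MC1000 strain lacking acrAB efflux and sulA so SOS filamentation is blocked; test concentration not given here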
[17] = small-molecule microarray binders of probe aLefty2, primary screen, biochemical, biotinylated probe, 635/667 nm fluorescence (AID 1094); details: higher = more signal;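 further: score merges spot fluorescence near 667 nm with spot signal-to-noise ratio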
[18] = system: Noggin (protein binding on small-molecule microarray); assay: Noggin binders on small-molecule microarray, primary screen, biochemical, 635/667 nm fluorescence (AID 1095); details: 635 nm fluorescence, higher = more signal;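 further: score merges 667 nm feature fluorescence with signal to noise over triplicate slides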
[19] = target: Neurogenic locus notch homolog protein 3 (Homo sapiens) (UniProt Q9UM47); assay: NOTCH3 binders on small-molecule microarray, primary screen, biochemical, 635/667 nm fluorescence (AID 1096); details: NOTCH3 binding, 635 nm fluorescence, higher = more signal
[20] = small-molecule microarray binders of probe aEGFR, primary screen, biochemical, biotinylated probe, 635/667 nm fluorescence (AID 1097); details: higher = more signal;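 further: probe is a biotinylated anti-EGFR antibody binding compounds printed on slides; score combines fluorescence near 667 nm and signal to noise of each spot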

Chain of Neurogenic locus notch homolog protein 3 (Homo sapiens) (Q9UM47 whole entry, looked up): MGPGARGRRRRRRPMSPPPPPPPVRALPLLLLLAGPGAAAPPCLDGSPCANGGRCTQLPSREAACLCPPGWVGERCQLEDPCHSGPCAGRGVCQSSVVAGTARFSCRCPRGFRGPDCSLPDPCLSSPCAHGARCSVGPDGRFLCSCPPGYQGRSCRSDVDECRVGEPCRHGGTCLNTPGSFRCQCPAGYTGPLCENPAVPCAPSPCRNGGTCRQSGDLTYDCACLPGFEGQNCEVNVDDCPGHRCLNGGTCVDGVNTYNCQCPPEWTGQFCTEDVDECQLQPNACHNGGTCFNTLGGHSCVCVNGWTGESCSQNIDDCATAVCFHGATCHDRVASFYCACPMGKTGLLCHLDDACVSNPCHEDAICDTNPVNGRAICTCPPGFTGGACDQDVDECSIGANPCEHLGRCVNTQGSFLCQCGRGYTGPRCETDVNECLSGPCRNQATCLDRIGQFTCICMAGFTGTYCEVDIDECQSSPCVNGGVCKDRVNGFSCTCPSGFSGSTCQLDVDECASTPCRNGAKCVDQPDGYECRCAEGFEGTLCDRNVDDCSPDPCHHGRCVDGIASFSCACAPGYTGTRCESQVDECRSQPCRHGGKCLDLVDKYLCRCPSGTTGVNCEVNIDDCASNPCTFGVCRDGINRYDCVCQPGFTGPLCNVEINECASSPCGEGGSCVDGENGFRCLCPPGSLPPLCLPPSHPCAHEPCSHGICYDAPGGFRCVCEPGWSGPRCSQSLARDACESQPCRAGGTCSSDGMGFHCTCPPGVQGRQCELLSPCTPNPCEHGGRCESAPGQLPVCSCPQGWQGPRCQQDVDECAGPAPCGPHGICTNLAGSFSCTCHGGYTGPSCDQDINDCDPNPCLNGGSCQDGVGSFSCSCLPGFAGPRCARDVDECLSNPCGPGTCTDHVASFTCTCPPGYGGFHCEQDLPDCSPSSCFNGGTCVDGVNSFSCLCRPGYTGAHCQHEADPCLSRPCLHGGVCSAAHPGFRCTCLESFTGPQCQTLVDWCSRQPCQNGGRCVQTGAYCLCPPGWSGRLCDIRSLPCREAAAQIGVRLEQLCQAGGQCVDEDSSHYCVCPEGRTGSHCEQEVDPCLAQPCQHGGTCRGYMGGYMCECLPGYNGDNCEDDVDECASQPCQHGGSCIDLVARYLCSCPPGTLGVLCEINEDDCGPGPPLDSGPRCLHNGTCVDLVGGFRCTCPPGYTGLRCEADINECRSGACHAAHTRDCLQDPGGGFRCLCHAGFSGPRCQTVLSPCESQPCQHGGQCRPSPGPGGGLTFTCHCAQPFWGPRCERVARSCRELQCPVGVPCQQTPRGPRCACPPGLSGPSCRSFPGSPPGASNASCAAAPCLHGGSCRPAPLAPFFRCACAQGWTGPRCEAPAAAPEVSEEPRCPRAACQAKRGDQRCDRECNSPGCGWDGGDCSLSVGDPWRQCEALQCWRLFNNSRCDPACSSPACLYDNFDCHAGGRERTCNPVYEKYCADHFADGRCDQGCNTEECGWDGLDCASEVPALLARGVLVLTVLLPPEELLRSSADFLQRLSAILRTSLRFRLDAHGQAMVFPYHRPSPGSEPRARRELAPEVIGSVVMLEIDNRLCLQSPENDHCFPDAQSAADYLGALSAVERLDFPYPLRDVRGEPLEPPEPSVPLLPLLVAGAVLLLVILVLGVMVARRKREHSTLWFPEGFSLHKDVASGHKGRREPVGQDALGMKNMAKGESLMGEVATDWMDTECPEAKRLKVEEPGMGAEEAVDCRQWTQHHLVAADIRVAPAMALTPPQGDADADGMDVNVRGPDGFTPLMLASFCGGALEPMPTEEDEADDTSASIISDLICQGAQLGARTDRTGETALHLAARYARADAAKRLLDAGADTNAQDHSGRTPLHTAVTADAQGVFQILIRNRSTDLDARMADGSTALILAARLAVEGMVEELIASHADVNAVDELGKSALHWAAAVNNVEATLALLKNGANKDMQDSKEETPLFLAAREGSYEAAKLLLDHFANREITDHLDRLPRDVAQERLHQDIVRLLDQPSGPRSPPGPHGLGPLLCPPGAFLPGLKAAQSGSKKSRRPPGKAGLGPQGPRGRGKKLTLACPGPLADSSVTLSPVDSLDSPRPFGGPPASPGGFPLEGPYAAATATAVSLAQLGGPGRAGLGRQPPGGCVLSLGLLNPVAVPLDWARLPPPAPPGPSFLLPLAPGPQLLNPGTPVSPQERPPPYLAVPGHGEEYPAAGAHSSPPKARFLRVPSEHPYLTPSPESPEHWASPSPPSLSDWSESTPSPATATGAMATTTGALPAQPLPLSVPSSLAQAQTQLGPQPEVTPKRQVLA
Chain of Neurogenic locus notch homolog protein 2 (Homo sapiens) (Q04721 whole entry, looked up, canonical isoform): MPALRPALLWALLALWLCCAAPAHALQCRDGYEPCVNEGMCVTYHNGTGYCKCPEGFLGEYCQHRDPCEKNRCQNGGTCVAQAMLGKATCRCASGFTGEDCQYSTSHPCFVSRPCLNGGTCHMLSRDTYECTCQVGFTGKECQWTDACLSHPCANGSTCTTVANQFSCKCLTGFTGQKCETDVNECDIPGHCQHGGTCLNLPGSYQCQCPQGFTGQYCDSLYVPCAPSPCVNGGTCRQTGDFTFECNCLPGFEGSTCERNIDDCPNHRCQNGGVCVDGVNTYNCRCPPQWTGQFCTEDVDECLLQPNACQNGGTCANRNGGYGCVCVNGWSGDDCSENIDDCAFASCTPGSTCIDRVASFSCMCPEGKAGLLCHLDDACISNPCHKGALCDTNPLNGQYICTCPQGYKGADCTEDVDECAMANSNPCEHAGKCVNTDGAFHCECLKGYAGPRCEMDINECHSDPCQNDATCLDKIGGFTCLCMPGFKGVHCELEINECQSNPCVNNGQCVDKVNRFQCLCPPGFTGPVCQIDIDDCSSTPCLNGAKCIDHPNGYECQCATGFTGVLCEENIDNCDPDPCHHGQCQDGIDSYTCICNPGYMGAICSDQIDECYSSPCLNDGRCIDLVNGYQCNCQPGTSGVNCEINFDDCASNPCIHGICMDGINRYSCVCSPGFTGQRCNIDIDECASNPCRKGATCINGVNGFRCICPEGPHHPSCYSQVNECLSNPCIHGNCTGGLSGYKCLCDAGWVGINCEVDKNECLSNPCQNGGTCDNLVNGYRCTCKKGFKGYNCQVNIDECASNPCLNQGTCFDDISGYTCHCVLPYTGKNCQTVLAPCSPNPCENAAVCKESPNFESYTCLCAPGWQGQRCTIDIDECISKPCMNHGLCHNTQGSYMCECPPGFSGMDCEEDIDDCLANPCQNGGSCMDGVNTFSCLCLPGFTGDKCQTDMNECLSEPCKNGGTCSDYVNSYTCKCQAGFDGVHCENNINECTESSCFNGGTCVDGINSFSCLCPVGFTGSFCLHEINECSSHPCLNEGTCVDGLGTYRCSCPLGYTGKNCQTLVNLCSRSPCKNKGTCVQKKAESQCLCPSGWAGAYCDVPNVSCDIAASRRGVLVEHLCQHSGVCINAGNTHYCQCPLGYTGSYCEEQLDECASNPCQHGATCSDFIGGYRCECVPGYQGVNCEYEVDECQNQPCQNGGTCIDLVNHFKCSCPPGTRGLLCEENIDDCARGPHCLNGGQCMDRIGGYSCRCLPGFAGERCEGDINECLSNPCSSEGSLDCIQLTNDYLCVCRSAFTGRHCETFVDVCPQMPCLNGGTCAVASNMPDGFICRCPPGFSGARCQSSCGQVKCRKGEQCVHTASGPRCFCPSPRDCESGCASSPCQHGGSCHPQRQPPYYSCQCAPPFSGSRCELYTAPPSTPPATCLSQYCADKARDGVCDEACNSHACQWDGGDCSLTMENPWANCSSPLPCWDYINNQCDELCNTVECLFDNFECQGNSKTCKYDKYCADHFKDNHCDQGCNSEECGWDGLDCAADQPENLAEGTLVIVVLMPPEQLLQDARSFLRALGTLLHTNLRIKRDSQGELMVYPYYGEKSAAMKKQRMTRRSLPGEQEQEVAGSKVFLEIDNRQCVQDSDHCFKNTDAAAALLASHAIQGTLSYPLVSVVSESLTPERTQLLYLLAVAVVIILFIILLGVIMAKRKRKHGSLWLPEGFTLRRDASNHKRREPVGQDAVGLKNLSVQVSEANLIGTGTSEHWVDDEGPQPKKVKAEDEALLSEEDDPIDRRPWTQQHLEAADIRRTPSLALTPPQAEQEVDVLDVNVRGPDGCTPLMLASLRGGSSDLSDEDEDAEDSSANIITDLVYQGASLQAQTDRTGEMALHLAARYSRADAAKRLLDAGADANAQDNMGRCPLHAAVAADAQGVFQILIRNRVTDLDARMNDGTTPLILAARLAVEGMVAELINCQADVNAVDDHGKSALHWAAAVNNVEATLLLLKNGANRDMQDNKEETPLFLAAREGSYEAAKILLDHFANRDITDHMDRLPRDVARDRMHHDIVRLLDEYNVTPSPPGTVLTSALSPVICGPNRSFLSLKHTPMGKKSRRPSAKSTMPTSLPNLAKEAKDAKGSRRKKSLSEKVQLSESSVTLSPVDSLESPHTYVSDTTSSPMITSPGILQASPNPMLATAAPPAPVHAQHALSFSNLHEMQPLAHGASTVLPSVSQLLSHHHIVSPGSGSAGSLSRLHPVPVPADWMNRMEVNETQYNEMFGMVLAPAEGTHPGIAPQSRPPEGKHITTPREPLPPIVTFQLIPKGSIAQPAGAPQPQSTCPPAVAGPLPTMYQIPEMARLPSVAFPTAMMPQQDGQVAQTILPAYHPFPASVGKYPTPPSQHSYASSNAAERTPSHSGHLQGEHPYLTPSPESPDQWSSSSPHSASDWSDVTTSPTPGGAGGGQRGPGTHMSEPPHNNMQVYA

Cc1ccc(N2C(=O)c3ccccc3[C@](C)(C(=O)NCCN3CCOCC3)[C@@H]2c2ccc(CO)cc2)nc1
composite z-score [1]: 1.54 | composite z-score [2]: -0.653 | composite z-score [3]: -0.0249 | composite z-score [4]: -0.112 | composite z-score [5]: -1.41 | composite z-score [6]: -0.819 | composite z-score [7]: 0.0367 | z-score [8]: 0.517 (inactive) | composite z-score [9]: -0.748 | composite z-score [10]: -0.287 | composite z-score [11]: -0.405 | z-score [12]: 0.0623 (inactive) | z-score [13]: -0.822 (inactive) | z-score [14]: -0.324 (inactive) | composite z-score [15]: 1.04 | z-score [16]: -1.4 (inactive) | composite z-score [17]: 0.0216 | composite z-score [18]: -1.02 | composite z-score [19]: -1.74 | composite z-score [20]: -0.312

O=C1C2C=CC(C(O)c3ccccn3)N(Nc3ccccc3F)C2C(=O)N1c1ccccc1 (stereo not given)
composite z-score [1]: -0.22 | composite z-score [2]: 0.135 | composite z-score [3]: -0.047 | composite z-score [4]: 0.4 | composite z-score [5]: 0.417 | composite z-score [6]: 0.301 | composite z-score [7]: 1.02 | z-score [8]: 1.9 (inactive) | composite z-score [9]: 0.19 | composite z-score [10]: -0.0945 | composite z-score [11]: 0.0392 | z-score [12]: 0.839 (inactive) | z-score [13]: 0.0161 (inactive) | z-score [14]: -0.207 (inactive) | composite z-score [15]: 1 | z-score [16]: -0.717 (inactive) | composite z-score [17]: -0.0561 | composite z-score [18]: 0.0291 | composite z-score [19]: -0.584 | composite z-score [20]: -0.0581

COc1cc2c(cc1O)C(c1ccc(CN3CCCC3)cc1)N(Cc1sc3ccccc3c1Cl)CC2 (stereo not given)
composite z-score [1]: 0.719 | composite z-score [2]: -0.002 | composite z-score [3]: -0.0687 | composite z-score [4]: 0.156 | composite z-score [5]: 0.805 | composite z-score [6]: 0.072 | composite z-score [7]: 1.17 | z-score [8]: 0.0314 (inactive) | composite z-score [9]: 1.38 | composite z-score [10]: -0.214 | composite z-score [11]: 1.13 | z-score [12]: -1.43 (inactive) | z-score [13]: -17.7 (active) | z-score [14]: -1.1 (inactive) | composite z-score [15]: 1.93 | z-score [16]: 0.504 (inactive) | composite z-score [17]: 0.157 | composite z-score [18]: 0.369 | composite z-score [19]: 0.202 | composite z-score [20]: 0.0475

CN(C)CCCC[C@@H]1NC(=O)[C@@H]2C[C@H](C(=O)NCCCCCN)[C@H](c3ccc(O)cc3)N2C1=O
composite z-score [1]: 0.591 | composite z-score [2]: 0.137 | composite z-score [3]: -0.043 | composite z-score [4]: -0.285 | composite z-score [5]: 0.235 | composite z-score [6]: 2.23 | composite z-score [7]: 0.293 | z-score [8]: -0.926 (inactive) | composite z-score [9]: 0.0993 | composite z-score [10]: -0.0324 | composite z-score [11]: 0.255 | z-score [12]: 0.212 (inactive) | z-score [13]: -0.977 (inactive) | z-score [14]: 0.213 (inactive) | composite z-score [15]: 2.6 | z-score [16]: 0.0706 (inactive) | composite z-score [17]: -0.0862 | composite z-score [18]: -0.668 | composite z-score [19]: -0.0504 | composite z-score [20]: -0.075

C=CC[C@@]1(C(=O)NCCN2CCOCC2)N=C(c2ccc(OCCCO)cc2)O[C@@H]1c1ccccc1CN=[N+]=[N-]
composite z-score [1]: 1 | composite z-score [2]: 0.812 | composite z-score [3]: -0.0524 | composite z-score [4]: 0.455 | composite z-score [5]: 0.674 | composite z-score [6]: 1.26 | composite z-score [7]: 1.29 | z-score [8]: -0.484 (inactive) | composite z-score [9]: 1.65 | composite z-score [10]: 0.0989 | composite z-score [11]: 1.56 | z-score [12]: -1.46 (inactive) | z-score [13]: -1.18 (inactive) | z-score [14]: -0.548 (inactive) | composite z-score [15]: 3.02 | z-score [16]: 0.0499 (inactive) | composite z-score [17]: 0.149 | composite z-score [18]: -0.0392 | composite z-score [19]: 0.19 | composite z-score [20]: -0.0735

[N-]=[N+]=NCc1ccccc1[C@H]1OC(c2ccc(OCCCO)cc2)=N[C@@]1(Cc1ccccc1)C(=O)NCC(O)CO (stereo not given in full)
composite z-score [1]: 0.835 | composite z-score [2]: 0.768 | composite z-score [3]: -0.127 | composite z-score [4]: 0.407 | composite z-score [5]: 0.641 | composite z-score [6]: 1.65 | composite z-score [7]: 0.565 | z-score [8]: -0.0633 (inactive) | composite z-score [9]: 0.1 | composite z-score [10]: -0.146 | composite z-score [11]: 1.25 | z-score [12]: -0.286 (inactive) | z-score [13]: 0.669 (inactive) | z-score [14]: -1.22 (inactive) | composite z-score [15]: 3.5 | z-score [16]: 0.203 (inactive) | composite z-score [17]: 0.102 | composite z-score [18]: -0.116 | composite z-score [19]: -0.046 | composite z-score [20]: 0.0073

CC(C)N1C(=O)c2ccccc2[C@](C)(C(=O)NCCCN(C)C)[C@@H]1c1ccc(CO)cc1
composite z-score [1]: 0.261 | composite z-score [2]: 1.04 | composite z-score [3]: -0.154 | composite z-score [4]: -0.231 | composite z-score [5]: -0.595 | composite z-score [6]: 0.724 | composite z-score [7]: 1.07 | z-score [8]: 1.47 (inactive) | composite z-score [9]: -0.128 | composite z-score [10]: -0.0672 | composite z-score [11]: -0.109 | z-score [12]: -0.763 (inactive) | z-score [13]: -1.26 (inactive) | z-score [14]: -1.36 (inactive) | composite z-score [15]: 2.41 | z-score [16]: 0.0321 (inactive) | composite z-score [17]: 0.0071 | composite z-score [18]: -0.818 | composite z-score [19]: -1.28 | composite z-score [20]: -0.22

C=C(CCCC)C(=O)CC[C@H](OC(=O)c1ccccc1-c1ccccc1C(=O)O)c1ccc(CO)o1
composite z-score [1]: -0.619 | composite z-score [2]: 0.779 | composite z-score [3]: -0.0206 | composite z-score [4]: 1.16 | composite z-score [5]: 0.455 | composite z-score [6]: 0.606 | composite z-score [7]: 1.25 | z-score [8]: -0.225 (inactive) | composite z-score [9]: 0.367 | composite z-score [10]: -0.0994 | composite z-score [11]: 1.55 | z-score [12]: -0.521 (inactive) | z-score [13]: 0.162 (inactive) | z-score [14]: 0.437 (inactive) | composite z-score [15]: 1.99 | z-score [16]: 0.251 (inactive) | composite z-score [17]: -0.132 | composite z-score [18]: 1.35 | composite z-score [19]: 1.06 | composite z-score [20]: -0.065

CN(C)CCCCCCNC(=O)[C@@H]1C[C@@H]2C(=O)NCC(=O)N2[C@@H]1c1cccc(OCCO)c1
composite z-score [1]: -0.131 | composite z-score [2]: 1.37 | composite z-score [3]: 0.153 | composite z-score [4]: 0.816 | composite z-score [5]: 1.14 | composite z-score [6]: 0.346 | composite z-score [7]: 1.26 | z-score [8]: 2.12 (inactive) | composite z-score [9]: 0.555 | composite z-score [10]: 0.164 | composite z-score [11]: 1.53 | z-score [12]: 0.116 (inactive) | z-score [13]: -0.192 (inactive) | z-score [14]: 0.191 (inactive) | composite z-score [15]: 3.07 | z-score [16]: 0.121 (inactive) | composite z-score [17]: 0.164 | composite z-score [18]: 1.17 | composite z-score [19]: 1.03 | composite z-score [20]: 0.0225

[N-]=[N+]=NCc1ccccc1C[C@]1(C(=O)NCCN2CCOCC2)N=C(c2ccc(OCCCO)cc2)O[C@H]1c1ccccc1CN=[N+]=[N-]
composite z-score [1]: -0.199 | composite z-score [2]: -0.671 | composite z-score [3]: 0.0011 | composite z-score [4]: 1.12 | composite z-score [5]: 1.03 | composite z-score [6]: 1.11 | composite z-score [7]: 1.2 | z-score [8]: -0.0883 (inactive) | composite z-score [9]: 1.26 | composite z-score [10]: 0.0139 | composite z-score [11]: 1.53 | z-score [12]: -2.57 (inactive) | z-score [13]: -0.847 (inactive) | z-score [14]: -0.802 (inactive) | composite z-score [15]: -3.05 | z-score [16]: 1.2 (inactive) | composite z-score [17]: 0.111 | composite z-score [18]: 1.16 | composite z-score [19]: 1.08 | composite z-score [20]: 0.0278

— PubChem BioAssay
